Records with an inconclusive call do not appear. Active and inactive are the calls of the source. Calls come from the whole dose curve; as a rule, active = well fitted curve in the direction sought with a large enough effect; inconclusive = small, poorly fitted or top-dose-only effect, or another doubt; inactive = no such curve, though single readings can be large; an effect the other way counts as inactive or inconclusive.
Key:
[1] = qHTS for compounds that reverse cellular toxicity of Amyloid beta (A-beta) peptide in yeast: LOPAC Validation Assay (AID 720559); conditions: yeast expressing A-beta; series mostly up to 46.1 µM;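 note: plate controls were DMSO for no effect and equimolar ferric chloride plus clioquinol rescue for full effect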
Method in brief: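 Rescue of A-beta toxicity was scored as yeast growth by 600 nm absorbance after 48 hr at 30 C with compound. Normalization used DMSO (negative) and equimolar ferric chloride plus clioquinol (positive).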

[2] = qHTS for Activators of Parkin Expression: LOPAC Validation Assay (NLuc Reporter) (AID 720572;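 note: 0% = DMSO and 100% = positive control compound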); conditions: Parkin promoter NanoLuc reporter cells, luminescence; series mostly up to 46.1 µM
Method in brief: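 Neuronal line stably carrying a FLuc/NLuc coincidence reporter under the Parkin promoter, seeded 24 h, then dosed in 7-point series for 24 h at 37 C. NLuc luminescence read after FLuc; normalized to DMSO and positive control (100%).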

[3] = qHTS for Activators of Parkin Expression: LOPAC Validation Assay (FLuc Reporter) (AID 720573;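 note: 0% = DMSO and 100% = positive control compounds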); conditions: Cell line, PRKN promoter firefly luciferase reporter; series mostly up to 46.1 µM
Method in brief: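 FLuc signal from Parkin-promoter coincidence reporter neuronal cells, normalized to DMSO and positive control (100%). Cells (1,500/well) pre-incubated 24 h, then exposed to LOPAC compounds in 7-point dose response for 24 h at 37 C, 5% CO2.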

[4] = biological target: T1, Hexokinase-4 (Homo sapiens) + Glucokinase regulatory protein (Homo sapiens) (UniProt P35557+Q14397); test: qHTS assay for inhibitors of recombinant human GCK-GKRP interaction: Diaphorase-coupled assay (AID 743205); conditions: G6PDH/diaphorase resorufin fluorescence; series mostly up to 57.5 µM
Method in brief: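 A kinetic fluorescence read (Ex 525/Em 590 nm, every minute for 30 minutes) tracked resorufin from a G6PDH-diaphorase coupled GCK reaction. It contained 10 nM GST-GCK, 10 nM FLAG-GKRP, 5 mM glucose, 0.4 mM ATP in Hepes pH 7.6. Normalized to with/without-enzyme DMSO controls.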

[5] = biological target: T1, Hexokinase-4 (Homo sapiens) + Glucokinase regulatory protein (Homo sapiens); test: qHTS assay for inhibitors of recombinant human GCK-GKRP interaction: ADP-Glo assay (AID 743206); conditions: ADP-Glo luminescence, 60 min; series mostly up to 76.9 µM;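 note: plate controls were DMSO plus enzyme for no effect and no enzyme for full effect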
Method in brief: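 GST-GCK and FLAG-GKRP (15 nM each in the dispensed mix, with 2 uM S6P) react with 0.4 mM ATP and 5 mM glucose (final) in Hepes pH 7.6 for 60 min at room temperature. ADP is measured by ADP-Glo luminescence.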

[6] = qHTS Assay for Identifying Gametocytocidal Compounds (AID 743244);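 note: % is set by controls: 0 for no effect and ±100 for the full control effect; actives lower the fluorescent signal which means gametocytes are killed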; conditions: P. falciparum 3D7 stage III-V gametocytes, alamarBlue, 72 h; max response: hits give low values
Method in brief: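 Compounds are pinned into medium, gametocytes (stage III–V, 3D7, 20,000 cells/well) added, and plates held 72 h at 37 °C in 5% CO2. AlamarBlue follows for 24 h before fluorescence reading.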

[7] = biological target: T1, Hexokinase-4 (Homo sapiens) + Glucokinase regulatory protein (Homo sapiens); test: qHTS assay for inhibitors of recombinant human GCK-GKRP interaction: HTRF assay (AID 743207); conditions: recombinant GCK-GKRP HTRF binding, 60 min, with sorbitol-6-phosphate; series mostly up to 57.5 µM;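 note: 0% = DMSO with GCK present and -100% = DMSO wells lacking GCK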
Method in brief: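 After 60 min equilibration at room temperature with anti-FLAG XL665 and anti-GST antibodies, FRET ratio (665/615 nm, excitation 320 nm) was read. Proteins: GST-GCK and FLAG-GKRP, each 5 nM, plus 2 uM S6P, pH 7.1 buffer; GCK-free wells define minimum signal.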

T1 sequence (P35557 whole entry, looked up): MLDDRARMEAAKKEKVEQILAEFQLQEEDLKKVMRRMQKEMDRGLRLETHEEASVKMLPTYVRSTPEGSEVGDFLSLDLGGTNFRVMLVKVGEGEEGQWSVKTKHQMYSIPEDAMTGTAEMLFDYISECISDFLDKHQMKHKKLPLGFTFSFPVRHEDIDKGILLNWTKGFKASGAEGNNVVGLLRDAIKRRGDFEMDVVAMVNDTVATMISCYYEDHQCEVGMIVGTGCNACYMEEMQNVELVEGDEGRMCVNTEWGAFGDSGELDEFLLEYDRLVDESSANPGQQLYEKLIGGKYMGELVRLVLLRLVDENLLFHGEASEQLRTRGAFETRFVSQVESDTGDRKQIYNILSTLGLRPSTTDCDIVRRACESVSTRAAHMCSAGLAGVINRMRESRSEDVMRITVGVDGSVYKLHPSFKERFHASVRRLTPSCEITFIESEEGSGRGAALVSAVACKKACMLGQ
T1 sequence (Q14397 whole entry, looked up): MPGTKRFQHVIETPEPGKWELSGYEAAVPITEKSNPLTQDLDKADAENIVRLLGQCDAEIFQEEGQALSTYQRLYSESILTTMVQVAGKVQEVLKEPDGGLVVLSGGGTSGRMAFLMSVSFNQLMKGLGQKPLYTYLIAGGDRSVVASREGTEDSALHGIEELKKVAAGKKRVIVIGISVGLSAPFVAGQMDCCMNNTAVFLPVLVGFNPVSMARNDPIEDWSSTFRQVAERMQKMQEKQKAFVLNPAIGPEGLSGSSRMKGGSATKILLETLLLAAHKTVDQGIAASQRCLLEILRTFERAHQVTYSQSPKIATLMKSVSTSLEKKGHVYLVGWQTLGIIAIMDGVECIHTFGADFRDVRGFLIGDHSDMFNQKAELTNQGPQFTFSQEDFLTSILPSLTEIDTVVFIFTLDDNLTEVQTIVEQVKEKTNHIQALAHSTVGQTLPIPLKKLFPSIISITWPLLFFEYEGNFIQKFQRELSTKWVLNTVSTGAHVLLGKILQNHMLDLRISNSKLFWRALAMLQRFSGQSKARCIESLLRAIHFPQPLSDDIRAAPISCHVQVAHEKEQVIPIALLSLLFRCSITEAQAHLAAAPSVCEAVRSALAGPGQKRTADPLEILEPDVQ

Nc1ncnc2c1c(-c1ccc(Oc3ccccc3)cc1)cn2C1CCCC1
inactive: outcome [1] | Potency [2] | Potency [3] | Potency [4] | Potency [5] | max response [6] 4.42%

NC[C@@H]1O[C@H](c2ccccc2)Cc2c1ccc(O)c2O
inactive: outcome [1] | Potency [3] | Potency [4] | Potency [5] | Potency [7]

CC(C)(C)c1ccc(/C=C/C(=O)Nc2ccc3c(c2)OCCO3)cc1
inactive: Potency [2] | Potency [3] | Potency [4] | Potency [5] | Potency [7] | max response [6] 13.4%

O=c1cc(-c2ccccc2)[nH]c2nc(Cl)ccc12
inactive: Potency [2] | Potency [3] | Potency [4] | Potency [5] | max response [6] -6.09%

Source: PubChem BioAssay (NCATS)
